Counter-ions that a name gives are not always drawn.
Test system: 4T1
Test: % inhibition of 4T1 cell number vs DMSO control; higher = stronger growth inhibition
Conditions: 1 µM, 3 days
How it was run: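 4T1-H2B-GFP mouse breast cancer cells (3000 per well, 2% FBS medium) were seeded in 96-well imaging plates on plastic, denuded lung or mCAF1 fibroblast-derived matrix, Matrigel (15 μg/mL) or 0.2% gelatin; edge wells were left unused. After 16 h, kinase inhibitors were added at 1 μM final for 3 days. Plates were formalin-fixed, DAPI-stained and imaged on an INCell Analyzer 2200, and GFP-positive nuclei were counted. Percent inhibition of cell number was calculated relative to DMSO control.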

[1] = substrate: lung fibroblast-derived matrix
[2] = substrate: mCAF1 fibroblast-derived matrix

| SMILES | % inhibition of 4T1 cell number (substrate: Matrigel) [%] | % inhibition of 4T1 cell number (substrate: gelatin) [%] | % inhibition of 4T1 cell number [1] [%] | % inhibition of 4T1 cell number [2] [%] | % inhibition of 4T1 cell number (substrate: plastic) [%] |
| --- | --- | --- | --- | --- | --- |
| Nc1ccc(-c2cccc3c(=O)cc(N4CCOCC4)oc23)cc1 | -40.7 | -16.5 | -12 | 28.6 | -60.7 |
| c1ccc(-c2n[nH]c3c2oc2ccccc23)cc1 | -3.87 | -77.4 | -1.95 | -3.97 | -64.2 |
| CCC(=O)Nc1ccc2ncnc(Nc3cccc(Br)c3)c2c1 | -8.72 | -108 | -2.26 | -19.4 | -59.2 |
| CC(C)[C@H](CO)Nc1nc(Nc2cc(N)cc(Cl)c2)c2ncn(C(C)C)c2n1 [Aminopurvalanol A] | 77.4 | 71.6 | -15.7 | 41.1 | 80.1 |
| CCCCc1c(-c2ccc(O)cc2)[nH]c2nccnc12 [Aloisine A] | 53.4 | 38 | 1.62 | -3.45 | 48.1 |
| O=C1Nc2ccc(Br)cc2/C1=C/c1cc2c([nH]1)CCCC2 [VEGF Receptor 2 Kinase Inhibitor II] | 16.3 | -22.2 | -11.9 | -141 | 8.31 |
| Nc1nccc(-c2c(-c3ccc(F)cc3)ncn2C2CCNCC2)n1 | -17.8 | -10.4 | 11.7 | 29.5 | -59.1 |
| c1cc(-c2cnn3cc(-c4ccc(OCCN5CCCCC5)cc4)cnc23)ccn1 [AMPK Inhibitor, Compound C] | 49.6 | 27.5 | 12.9 | 7.87 | 52.8 |
| O=C1Nc2ccc(Cl)cc2/C1=C/c1cc(Cl)c(O)c(Cl)c1 [PKR Inhibitor, Negative Control] | -11.8 | -80.4 | 86.7 | 8.78 | -63.2 |
| COc1cc(OC)c(C=C2C(=O)Nc3ccccc32)c(OC)c1 | 85.7 | 85.1 | 86.7 | 84.2 | 70.1 |
| c1ccc2c(-c3ccncc3)c[nH]c2c1 [Rho Kinase Inhibitor III, Rockout] | -26.4 | -33.3 | -7.01 | 37.7 | -78.9 |
| Cc1nc(-c2ccccc2)c(-c2ccncc2)o1 | 36.5 | 13.3 | 14.6 | -10.1 | 5.64 |
| CCN(CC)CCCCN1c2ccccc2Oc2ccc(Cl)cc21 [Akt Inhibitor X] | 72.7 | 46.6 | -2.93 | -26.9 | 40 |
| CC(C)n1cnc2c(NCc3ccccc3O)nc(NCCCO)nc21 [Cdk Inhibitor, p35] | 20.1 | 13.4 | -6.35 | -51.8 | 14.9 |
| CCCCCCOC(=O)[C@]1(O)C[C@@H]2O[C@@]1(C)n1c3ccccc3c3c4c(c5c6ccccc6n2c5c31)C(=O)NC4 | -41.8 | -0.139 | -8.63 | 13.5 | -74.7 |
| CNCCNS(=O)(=O)c1cccc2cnccc12 [H-8, Dihydrochloride] | -17.7 | 25.7 | -6.96 | 30.5 | -63 |
| Cc1cc(C)c(/C=C2\C(=O)Nc3ccccc32)[nH]1 [VEGF Receptor 2 Kinase Inhibitor III] | 14.1 | 30.2 | -11.5 | -25 | 2.08 |
| O=C1NCCc2[nH]c(-c3ccnc(-c4cnc5ccccc5c4)c3)cc21 [MK-2 Inhibitor III] | -42.1 | -5.86 | -4.6 | 4.98 | -48.3 |
| O=C(Nc1cc(Cl)cc2c1[nH]c1cnccc12)c1cccnc1 [IKK Inhibitor X] | 42.5 | 25.8 | -6.01 | -10 | 57.7 |
| O=C(Nc1ccc(-c2cn[nH]c2)cc1)C1COc2ccccc2O1 (stereo not given) [Rho Kinase Inhibitor V] | -9.35 | 14.6 | -8.88 | 7.12 | -3.09 |
| COc1cc(SC)ccc1C(=O)N1CCC(Cc2ccccc2)CC1 [p38 MAP Kinase Inhibitor VI, JX401] | -31.1 | 8.59 | -4.09 | 17 | -66.3 |
| O=c1cc(N2CCOCC2)oc2c(-c3ccccc3)cccc12 | -14.7 | -77.3 | 28.2 | 17.4 | -56.8 |
| CN[C@@H]1C[C@H]2O[C@@](C)([C@@H]1OC)n1c3ccccc3c3c4c(c5c6ccccc6n2c5c31)C(=O)N[C@H]4O | 99.4 | 99.2 | 14.1 | 88.8 | 95.5 |
